According to the supplement of paper PMC6555819:

These sequences were tested on VDR:RXRa (NR concentration 270 nM, RXRa partner concentration 90 nM) (assay: PBM binding z-score (relative to random genomic background probes); higher = stronger binding; sequences stand for … in GC…GCGATTGACAGCGTAGAATGAAGG).
Experimental: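 Protein-binding microarray (Agilent 4x180K custom design, double-stranded 60-nt probes: 5' GC cap, 34-nt variable region, 24-nt constant primer region; full probe sequence given). Purified or IVT nuclear receptor:RXRα heterodimers (3:1 NR:RXRα, mostly 270:90 nM) or homodimers were incubated for 1 h in PBS with 2% milk and no ligand, then detected with Alexa488 antibodies. Fluorescence from o1-orientation probes (~5 replicates averaged) was converted to z-scores against 500 random hg19 background probes. Variable regions are seed direct-repeat (DR0–DR5) sites, all their single-nucleotide variants and half-site ablations.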

Sequence | PBM binding z-score
GCGACTGGGGCAAAGCAGTTTACCATAAGGTTGG | 0.278
CGTCCAAGGTCTAAGGTCAGTGAAGAGATGACGG | 1.73
AGGATGAGGTTATTAAGATCAGGGAATTGCGGTC | 2.66
ATCTCTAGGTAGAAGTTCAGTGAATCCCGAGGAT | 0.473
AATACAGGCTCATCGTAGGCCAGAGTACGCACAG | -0.438
TAGCCTACGTCATTGGGCCAGTATAGTACGCATC | -0.617
CCTAGGAGGCCAATCTGGGTCACTCAAGGCTTGA | 1.21
GCTAGCAGGCCATTTGGGTCACTCACTGACGGGC | 0.766
GTACCAAGGTGATTAGGTCGTTGATGAGTAGGCG | 0.223
CTTGCTAGGTCAATGGTCAGCTAAAGCAGCTCGC | 0.921
CGAACTAGGTCAGAAAAGGACAGTGAAGGATGAT | 0.459
CGAACTAGGTCAATGACAGGACAGTGAATAGTAA | 1.38
ACAGACAGGTGAGTGAGGGTAACTCAGCTGGACG | 2
ATCGAAAGGTCGACGAGGTGATTATACACCGTTT | 5.76
CAGCCTAGGTCCGGGCCAGTATAGGAGGAACGTT | -0.982
TCTAGTAGGTTAGTCGGGGCATTCAGCCAACATA | 2.68
TCTCGGAGGACGCGAAGGTCAGAGCTTTCCAGAG | 1.23
CCTACTGGGCCACGAAAGGTCATTAATTCAGTGA | 3.74
TGTCAAGGTTCAAAGGTAACGTAAGTATCCACAC | 4.59
TCATCTAGGTAAAAGGTGAAAGTCGGTGTGGTAA | 1.5

Sequence | PBM binding z-score
GGAACGAGGGTATTCGAGTTGATAGCATGGCGAT | 1.18
CTTATTAGTTGACCATAAGGGCAACCGAAGCTCG | 0.523
AGAACGAGAGCACGCTGAGTTGATAGCAGAGTAG | -0.462
TCTTGTAGATCAAAGGTTTAGAAAGCCGAAGCCT | 0.314
ATCCCTAGGTAACCAAGTTCAGTGAATGCCGAAC | 4.31
TCCTGTAGATCAAGCAGGTTAAGAAAGCCTGAGT | 0.503
CCTTCTGGGCCAAGGTCATTGATCAGTCAAAGCA | 3.17
CAAGCTAGGTCAAGGTCAAAGTCGGTTTGTGCCA | 5.24
CCGACTAGGTTATGGGGCATTCAGGCAACGGTGA | -0.337
CCTACTCGGCCAAAGGTCATTGATTCCAATGCTC | 4.8
AGAATGAGGTTATACGTAGAGCAGGGAAGAAAGT | 1.23
TTAACAAGGTGAAGGTCGTTGATCCCTCTGTAGA | 1.35
CCTACTTGGCCATTCAGAGGTCATTGATCATATG | 4.04
ATCTCTAGGTAAGACTCTGTTCAGTGAAGAACGC | 0.234
GCTGCTAGGTCAACTGATGGTAAGCTAAAGCTCG | 1.23
AGTCAAAGTTCACCTAGGTAACGTAAGATATGCT | 4.74
CGTCCAAGGTCAAAGGCCAGTGAAGAGATGACGG | 4.14
CCTAGTTGGACAAGGTCACACACGCTATAGGTAC | 4.08
ATCGAAAGGTCGACGAGGTGGGTATACACCGTTT | 4.34
TCTATTAGTTGCTTAGGGCAACCGAAACAGCGGA | 0.49
